According to PubChem BioAssay AID623868 (Vanderbilt High Throughput Screening Facility, 2012):
Screen size: about 2,100 compounds; about 760 (36%) were called active. Not all results are given here. A number with no mark means an inactive call.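 Rule for the calls: active = thallium-flux fluorescence traces judged by eye to show enhanced or reduced glutamate response, manual score 1 or -1, so both directions (some results past the limit were not filed as active); inactive = the rest, including fluorescent or raised-baseline compounds.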

experiment: non-GIRK thallium flux modulation in mGlu8 cells, confirmation, counter-screen for GIRK activator project, cell-based, HEK-293 rmGlu8, no GIRK (AID 623868); conditions: thallium flux fluorescence, at 10 µM, actives lie on both sides, codes: 1 enhancer, -1 blocker, 0 none, thallium stimulus containing EC20 glutamate;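 note: extra codes mark interference with 3 for fluorescent and 4 for baseline rise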

| SMILES | manual score |
| --- | --- |
| CCc1c(C)nc(SCC(=O)N2CCc3ccccc32)[nH]c1=O | 0 |
| Cc1cccc(NC(=S)NNC(=O)c2csc(C(C)C)c2)c1 | 1 (active) |
| COc1ccccc1N=Cc1nc(-c2ccccc2)oc1OC(C)=O | -1 (active) |
| O=C(C1CCCN1S(=O)(=O)c1cccc2cccnc12)N1CCn2c1nc1ccccc12 (stereo not drawn) | 0 |
| CCc1ccc(/C=C/C(=O)c2cc(Br)ccc(=O)c2O)cc1 | 1 (active) |
| COc1ccc(CCNC(=O)CSc2nnc(-c3ccc(F)cc3)c3ccccc23)cc1OC | -1 (active) |
| CCOC(=O)C(C)Sc1nnc(-c2c[nH]c3ccccc23)n1C (stereo not drawn) | 0 |
| CSc1ccc(S(=O)(=O)NCc2ccccc2Cl)cc1 | 0 |
| O=C(Nc1nnc(-c2ccc(Cl)cc2)o1)c1ccccc1Br | 1 (active) |
| CSc1cccc(NC(=O)COc2ccccc2)c1 | 0 |
| CCOc1ccc(C(=O)CN2CCN(S(=O)(=O)c3ccc(Br)cc3)CC2)cc1 | 0 |
| CCCn1c(=N)c(C(=O)NCc2ccc3c(c2)OCO3)cc2c(=O)n3cccc(C)c3nc21 | 0 |
| COc1ccc(-n2ncc3c(NCc4cccs4)ncnc32)cc1 | 0 |
| COC(=O)C1=NN(C(=O)c2ccc(Cl)cc2)C(O)(c2ccccc2)C1 (stereo not drawn) | 1 (active) |
| CCCCNC(=S)N/N=C1\C(=O)c2cccc3cccc1c23 | 1 (active) |
| COc1cccc(CNc2nc3ccccc3n2CCN2CCCCC2)c1OC | 0 |
| COC(=O)c1cccc(NC(=S)Nc2cccc(Cl)c2Cl)c1 | 1 (active) |
| NC(=O)Nc1cccc2ccccc12 | 0 |
| C=C(C)CNC(=S)Nc1cccc2cnccc12 | 0 |
| CC(C)(C)c1ccc(C(=O)NC(=S)Nn2cnnc2)cc1 | 0 |
| Cc1cc2c(cc1C)C(=O)NC(C)(C)C2 | 0 |
| Cc1ccc(-c2cn(-c3ccccc3)c(SCC(=O)NC3CCS(=O)(=O)C3)n2)cc1C (stereo not drawn) | 1 (active) |
| Fc1ccc(NC(=S)Nc2ccccc2OC(F)F)cc1Cl | 0 |
| CCOC(=O)C1=C(C)NC(=O)NC1c1ccc(Br)o1 (stereo not drawn) | 0 |
| COc1cc2cnncc2cc1OC | 0 |
| CC(C)(C)C1CCc2[nH]nc(C(=O)O)c2C1 (stereo not drawn) | -1 (active) |

| SMILES | manual score |
| --- | --- |
| N#Cc1c(-c2ccco2)nc(SCc2ccc(F)cc2)[nH]c1=O | -1 (active) |
| CCOC(=O)C1=C(C)NC2=C(C(=O)C(C(=O)OCC)C(c3ccccc3OC)C2)C1c1ccccn1 (stereo not drawn) | 0 |
| Cc1ccc(C(=O)CC(=O)COc2ccc(Cl)cc2)cc1 | 0 |
| Cn1c(NCc2cccc(Br)c2)nc2ccccc21 | 0 |
| CC1CCN(c2ccccc2NC(=S)NC(=O)c2cccs2)CC1 | 1 (active) |
| Cc1ccc(-c2c(C)sc(NC(=O)C3C4CCC(O4)C3C(=O)O)c2C(=O)OC(C)C)cc1 (stereo not drawn) | 0 |
| O=C(NNC(=S)Nc1cccc2ccccc12)c1cccc(Br)c1 | 1 (active) |
| CCCn1c(C)cc(/C=C(\C#N)C(=O)OCC(=O)Nc2cccc(OC)c2)c1C | 0 |
| C=CCNc1nc(N2CCCC2)nc2ccccc12 | 0 |
| CCOC(=O)c1c(NC(=O)CSc2nnc(-c3ccncc3)n2Cc2ccco2)sc(C(C)=O)c1C | -1 (active) |
| Cc1ccc(S(=O)(=O)CC(=O)Nc2ccc(S(=O)(=O)Nc3onc(C)c3C)cc2)cc1 | 0 |
| CCn1c(O)c(N=NC(=O)CNc2cccc(C)c2)c2ccccc21 | 1 (active) |
| CCCCN(C)S(=O)(=O)c1ccc(C(=O)Nc2nnc(-c3cccs3)o2)cc1 | 1 (active) |
| CCSc1ccccc1C(=O)Nc1cccnc1 | 0 |
| CCN(Cc1ccccc1)C(c1ccccn1)c1nnnn1C1CCCCC1 (stereo not drawn) | 0 |
| CCn1c(CCNC(=O)c2cccs2)nnc1SCC(=O)Nc1ccc(Cl)cc1 | 0 |
| O=C(COc1ccccc1)NC(=S)Nc1cccc([N+](=O)[O-])c1 | 1 (active) |
| CN1C(=O)C2(C(C#N)=C(N)N(c3cc(Cl)cc(Cl)c3)C3=C2C(=O)CCC3)c2ccccc21 (stereo not drawn) | -1 (active) |
| O=C(CCN1C(=O)COc2ccccc21)NCCCN1CCc2ccccc2C1 | 0 |
| COC(=O)Nc1nnc(Cc2ccc(Cl)cc2)s1 | 0 |
| O=C(NCc1ccc2c(c1)OCO2)C1CCN(Cc2cnn(-c3ccccc3)c2-n2cccc2)CC1 | 0 |
| S=C(Nc1cccc(Br)c1)c1ccccc1 | 0 |
| Cc1cccc(NC(=O)COc2ccc(Br)cc2/C=N/O)c1 | 0 |
| CCOc1ccc(-n2c(SC(C)C(=O)OC)nc3c(c2=O)SCC3)cc1 (stereo not drawn) | -1 (active) |
| CCCOc1cccc(OCCSc2nc(C)cc(=O)[nH]2)c1 | 0 |
| Cc1cc(NC(=O)CSc2nc3ccccc3c(=O)n2Cc2ccccc2)no1 | 0 |

| SMILES | manual score |
| --- | --- |
| Cc1ccccc1NC(=S)NC(=O)c1cncc(Br)c1 | 1 (active) |
| C=CCN(CC=C)S(=O)(=O)c1ccc(NC(=S)NC(=O)c2ccco2)cc1 | 0.5 |
| CCCCNC(=S)NC(=O)c1ccc(Cl)cc1Cl | 1 (active) |
| CCN(CC)S(=O)(=O)c1cccc(-c2n[nH]c(=S)n2/N=C/c2ccc(C(=O)OC)cc2)c1 | 1 (active) |
| O=C1NC(=S)S/C1=C\c1ccc(SCc2ccccc2)o1 | 1 (active) |
| Oc1cccc(Nc2nc(NCC3CCCO3)c3ccccc3n2)c1 (stereo not drawn) | 0 |
| O=C(O)C1C2C=CC(C2)C1C(=O)NCCc1cccc(Cl)c1 (stereo not drawn) | 0 |
| O=C(Nc1ccc2oc(-c3ccncc3)nc2c1)c1c(F)c(F)c(F)c(F)c1F | 0 |
| O=C(CSCC(=O)N1CCCCC1)Nc1nc(-c2ccc(Cl)s2)cs1 | 0 |
| CCOC(=O)c1c(NS(=O)(=O)Cc2ccccc2)sc2c1CCCC2 | 1 (active) |
| CCn1c(-c2cc3c(C(F)(F)F)nn(C)c3s2)n[nH]c1=S | 0 |
| CCCCn1c(SCC(N)=O)nc2c(sc3ccccc32)c1=O | 1 (active) |
| CCCCc1ccc(NC(=S)Nc2cccnc2)cc1 | 0 |
| CCCn1nc2cc(C(=O)NCCc3ccc(C)cc3)ccc2c1OCC | 0 |
| CCCCCCn1cnc2c(c1=O)c1nc3ccccc3nc1n2/N=C/c1ccco1 | 0 |
| O=C(NC(=S)NCC1COc2ccccc2O1)c1ccccc1 (stereo not drawn) | 0 |
| O=C(O)c1cnc(-c2ccccc2)nc1Sc1ccccc1Cl | 0 |
| CN(C)S(=O)(=O)c1cccc(NC(=O)Cc2ccc(Cl)cc2)c1 | 0 |
| CCn1c(SCC(N)=O)nc2sc3c(c2c1=O)CCCC3 | 1 (active) |
| CCC(C)NC(=O)c1ccccc1NC(=O)Nc1ccccc1 (stereo not drawn) | 0.5 |
| CC(=O)Nc1cccc2c1C(=O)N(c1cccc(C)c1)C2=O | 0 |
| Cc1cc(C(=O)N2CCN(CCc3ccccc3)CC2)no1 | 0 |
| O=S(=O)(Nc1cc(Cl)ccc1N1CCCCC1)c1cccs1 | 1 (active) |
| Cc1nc(NCCc2ccc(S(N)(=O)=O)cc2)c2c(C)c(C)sc2n1 | 1 (active) |
| COCCCN1C(=O)C(=O)/C(=C(/O)c2ccc(C)cc2)C1c1ccccc1 (stereo not drawn) | -1 (active) |
| COc1cccc(C(=O)NCc2cn3ccsc3n2)c1 | 0 |

| SMILES | manual score |
| --- | --- |
| O=C(NCCCn1ccnc1)Nc1ccc(Cl)c(Cl)c1 | 0 |
| Cc1[nH]c2ccccc2c1CN1CCc2ccccc2C1 | 0 |
| COc1ccc(NC(=S)NC(NC(=O)/C=C/c2ccccc2)C(Cl)(Cl)Cl)cc1 (stereo not drawn) | 0 |
| C/C(CC(O)c1ccc2ccccc2n1)=N/O (stereo not drawn) | 0 |
| COc1ccccc1OCC(=O)Nc1sc2c(c1C(=O)NCC1CCCO1)CCC2 (stereo not drawn) | 0 |
| Cc1ccc(NC(=O)C(c2ccccc2)C2CCCC2)cc1 (stereo not drawn) | 0 |
| COc1ccccc1Nc1ccc(Nc2ccccc2OC)nn1 | 0 |
| CCCn1c(=O)c2ccccc2n2c(SCc3nc4ccccc4s3)nnc12 | -1 (active) |
| Clc1ccccc1-c1nn2c(COc3ccccc3)nnc2s1 | 0 |
| O=C(NC(=S)N1CCN(c2c(Cl)cccc2[N+](=O)[O-])CC1)c1cccs1 | 1 (active) |
| CCC1c2ccc(C)n2CCN1C(=O)Nc1ccccc1C(=O)OC (stereo not drawn) | 0 |
| O=c1c(O)c(-c2cccs2)oc2ccc(Cl)cc12 | 3 |
| CCOc1ccc2nc(/N=C/c3c(C)[nH]n(-c4ccccc4)c3=O)sc2c1 | 1 (active) |
| CC(Sc1nnnn1C)C(=O)Nc1ccc(Oc2ccccc2)cc1 (stereo not drawn) | 0.5 |
| CCC1(C)OCC(Cn2c3ccccc3c3ccccc32)O1 (stereo not drawn) | 0 |
| COc1ccccc1NC(=O)c1cc(C(=O)Nc2ccccc2OC)cc(N2C(=O)CCC2=O)c1 | 0 |
| O=S(=O)(Nc1cc(Sc2cccc3cccnc23)c(O)c2ccccc12)c1ccc(F)cc1 | 0 |
| Fc1ccccc1NC(=S)NN(Cc1ccccc1)c1ccccc1 | 0 |
| CCSc1nnc(NC(=O)NC(CC)(C(F)(F)F)C(F)(F)F)s1 | 0 |
| COc1ccc2nc(N3C(=O)/C(=C/c4ccccc4)NC3=S)sc2c1 | 1 (active) |
| COc1ccc(C(=O)Nc2ccc(Oc3ncnc4sc(-c5ccccc5)cc34)cc2)cc1OC | 0 |
| O=C(COc1ccccc1)NC(=S)N1CCc2ccccc21 | 1 (active) |
| CCC(NC(=O)c1ccccc1O)c1ccccc1 (stereo not drawn) | 0 |
| Cc1cccc(C(=O)NC(=S)NNC(=O)c2ccccc2Cl)c1 | 1 (active) |
| CCc1ccc2nc(NC(=O)c3cc(C)on3)sc2c1 | 1 (active) |
